# Data taken from ChEMBL document CHEMBL3988442, “University of Dundee, Small-Polar-MMV Screening Library” (2021).
# For some assays here: Measured potencies and affinities stand elsewhere.
# How the values were obtained:
# Design in all cases: scale not given: direction of the effect not stated beside the values
# [1] = target: Protein translocase subunit SecA (Escherichia coli (strain K12)) (UniProt P10408); test: Assay to Identify E. coli SecA ATPase Inhibitors; format: functional; settings: 30 µM
# [2] = target: T1, Ubiquitin-activating enzyme e1, putative (Leishmania donovani (strain BPK282A1)) (UniProt E9BSI1); test: Leishmania donovani Ubiquitin Activating Enzyme (LdE1); format: functional; settings: 30 µM
# T1 sequence (whole entry): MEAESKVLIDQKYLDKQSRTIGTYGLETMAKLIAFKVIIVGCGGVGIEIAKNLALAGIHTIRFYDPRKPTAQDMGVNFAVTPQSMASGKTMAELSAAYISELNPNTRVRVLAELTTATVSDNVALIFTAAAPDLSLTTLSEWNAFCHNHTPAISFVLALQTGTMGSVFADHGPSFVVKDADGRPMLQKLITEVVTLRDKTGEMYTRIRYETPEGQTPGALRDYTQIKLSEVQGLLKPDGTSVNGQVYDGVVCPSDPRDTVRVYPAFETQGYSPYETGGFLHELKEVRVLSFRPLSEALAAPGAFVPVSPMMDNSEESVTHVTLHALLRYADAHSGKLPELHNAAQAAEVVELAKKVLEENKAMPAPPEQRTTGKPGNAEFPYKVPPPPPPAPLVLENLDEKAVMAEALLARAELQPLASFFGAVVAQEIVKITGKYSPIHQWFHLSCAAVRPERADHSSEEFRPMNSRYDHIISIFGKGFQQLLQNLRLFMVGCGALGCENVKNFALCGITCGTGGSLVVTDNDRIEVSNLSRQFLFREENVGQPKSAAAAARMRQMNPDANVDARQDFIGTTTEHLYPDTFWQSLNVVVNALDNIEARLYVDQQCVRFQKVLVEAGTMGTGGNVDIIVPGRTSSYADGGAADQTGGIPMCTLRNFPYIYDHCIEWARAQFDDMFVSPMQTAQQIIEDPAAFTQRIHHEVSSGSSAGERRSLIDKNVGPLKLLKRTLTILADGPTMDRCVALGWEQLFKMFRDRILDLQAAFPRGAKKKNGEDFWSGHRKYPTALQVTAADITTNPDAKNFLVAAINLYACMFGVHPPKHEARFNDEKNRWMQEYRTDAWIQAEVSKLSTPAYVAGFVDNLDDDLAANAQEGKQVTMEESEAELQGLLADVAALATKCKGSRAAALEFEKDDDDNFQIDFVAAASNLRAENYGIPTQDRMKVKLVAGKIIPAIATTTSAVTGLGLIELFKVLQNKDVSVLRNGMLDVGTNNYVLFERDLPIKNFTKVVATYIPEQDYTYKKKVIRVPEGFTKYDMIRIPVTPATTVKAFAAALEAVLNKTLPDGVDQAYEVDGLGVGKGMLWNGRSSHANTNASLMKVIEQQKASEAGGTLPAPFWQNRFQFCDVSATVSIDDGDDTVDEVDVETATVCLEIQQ
# [3] = target: AMP-activated protein kinase, AMPK (Homo sapiens) (UniProt P54646+O43741+P54619+Q9UGJ0+Q9Y478+Q13131+Q9UGI9); test: AMP-dependent Kinase enzyme assay. An in vitro enzyme assay that detects ADP turnover that is directly proportional to AMPK activity. This uses naive AMPK that is activated during the assay with MK-8722; format: functional; settings: 30 µM
# [4] = target: Sialic acid-binding Ig-like lectin 9 (Homo sapiens) (UniProt Q9Y336); test: Hs-Siglec9 ALPHAscreen SOP 20170721; settings: 10 µM
# Trypanosoma cruzi = test: Trypanosoma cruzi phosphomannomutase and mannose-1-phosphate guanylyltransferase assay; format: functional; settings: 10 µM
# [5] = target: T2, Arginase-2, mitochondrial (Homo sapiens) (UniProt P78540); test: in vitro enzyme assay to detect the production of urea directly proportional to the activity of Arginase II; format: functional; settings: 33.3 µM; further: in the data most compounds retested in dose-response had high values
# T2 sequence (whole entry): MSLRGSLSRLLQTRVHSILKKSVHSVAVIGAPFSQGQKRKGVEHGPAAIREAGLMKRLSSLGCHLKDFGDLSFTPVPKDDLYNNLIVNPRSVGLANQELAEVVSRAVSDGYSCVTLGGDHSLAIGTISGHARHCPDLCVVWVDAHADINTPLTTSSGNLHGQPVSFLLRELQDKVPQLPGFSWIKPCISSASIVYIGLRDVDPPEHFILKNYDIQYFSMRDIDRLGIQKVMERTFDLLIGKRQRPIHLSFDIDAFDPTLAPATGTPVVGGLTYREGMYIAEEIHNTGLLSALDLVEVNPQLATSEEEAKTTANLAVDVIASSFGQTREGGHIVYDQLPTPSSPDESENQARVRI
# [6] = target: T3, Proteasome subunit beta (Trypanosoma cruzi) (UniProt O96673); test: Trypanosoma cruzi proteasome chymotrypsin-like activity (TcProtChymo) assay.; further: in the data most compounds retested in dose-response had high values; format: functional; settings: 9.37 µM
# T3 sequence (whole entry): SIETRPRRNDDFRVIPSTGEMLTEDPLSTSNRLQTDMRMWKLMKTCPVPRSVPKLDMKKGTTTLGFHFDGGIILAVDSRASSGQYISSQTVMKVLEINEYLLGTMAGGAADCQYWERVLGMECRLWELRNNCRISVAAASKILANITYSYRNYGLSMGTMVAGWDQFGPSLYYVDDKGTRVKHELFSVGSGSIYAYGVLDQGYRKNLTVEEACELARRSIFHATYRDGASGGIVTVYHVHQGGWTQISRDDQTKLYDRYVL
# Homo sapiens = species on record: Homo sapiens; test: To identify inhibition of the IFN signalling (Jak-Stat) pathway via expression of an eGFP reporter gene under the control of an IFN-stimulated response element (ISRE) containing MxA promoter.; format: functional; settings: 30 µM
# [7] = target: T4, Tyrosyl-tRNA synthetase, putative (Trypanosoma cruzi (strain CL Brener)) (UniProt Q4DSP6); test: Trypanosoma cruzi tyrosyl tRNA synthetase (TcYRS) _High Tyrosine SOP; format: functional; settings: 30 µM; further: in the data most compounds retested in dose-response had high values
# T4 sequence (whole entry): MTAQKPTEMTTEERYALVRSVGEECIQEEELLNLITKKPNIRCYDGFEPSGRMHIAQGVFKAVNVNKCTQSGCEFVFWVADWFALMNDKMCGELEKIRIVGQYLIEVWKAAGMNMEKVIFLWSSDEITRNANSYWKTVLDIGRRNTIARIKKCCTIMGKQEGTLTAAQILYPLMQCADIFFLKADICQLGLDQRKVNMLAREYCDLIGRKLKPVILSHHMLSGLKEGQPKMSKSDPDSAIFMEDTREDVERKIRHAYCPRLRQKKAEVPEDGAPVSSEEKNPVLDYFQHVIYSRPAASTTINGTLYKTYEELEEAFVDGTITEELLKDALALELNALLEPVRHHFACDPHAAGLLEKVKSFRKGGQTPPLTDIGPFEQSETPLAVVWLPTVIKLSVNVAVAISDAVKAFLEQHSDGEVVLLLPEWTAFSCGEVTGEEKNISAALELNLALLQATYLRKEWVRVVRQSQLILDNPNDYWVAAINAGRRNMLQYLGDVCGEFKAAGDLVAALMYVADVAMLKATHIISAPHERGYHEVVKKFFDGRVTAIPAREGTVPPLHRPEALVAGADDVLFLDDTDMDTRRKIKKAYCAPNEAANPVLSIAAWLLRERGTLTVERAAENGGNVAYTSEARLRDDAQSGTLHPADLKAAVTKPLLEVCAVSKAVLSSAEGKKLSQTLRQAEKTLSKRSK
# [8] = target: T4, Tyrosyl-tRNA synthetase, putative (Trypanosoma cruzi (strain CL Brener)); test: Trypanosoma cruzi tyrosyl tRNA synthetase (TcYRS) SOP; format: functional; settings: 30 µM
# [9] = target: Chromo domain-containing protein 1 (Saccharomyces cerevisiae (strain ATCC 204508 / S288c) (Baker's yeast)) (UniProt P32657); test: ScCHD-1 Enzyme Inhibition Assay; format: functional; settings: 30 µM; further: in the data most compounds retested in dose-response had high values
# Sequence of Chromo domain-containing protein 1 (Saccharomyces cerevisiae (strain ATCC 204508 / S288c) (Baker's yeast)) (P32657 whole entry, the tested form may be a part): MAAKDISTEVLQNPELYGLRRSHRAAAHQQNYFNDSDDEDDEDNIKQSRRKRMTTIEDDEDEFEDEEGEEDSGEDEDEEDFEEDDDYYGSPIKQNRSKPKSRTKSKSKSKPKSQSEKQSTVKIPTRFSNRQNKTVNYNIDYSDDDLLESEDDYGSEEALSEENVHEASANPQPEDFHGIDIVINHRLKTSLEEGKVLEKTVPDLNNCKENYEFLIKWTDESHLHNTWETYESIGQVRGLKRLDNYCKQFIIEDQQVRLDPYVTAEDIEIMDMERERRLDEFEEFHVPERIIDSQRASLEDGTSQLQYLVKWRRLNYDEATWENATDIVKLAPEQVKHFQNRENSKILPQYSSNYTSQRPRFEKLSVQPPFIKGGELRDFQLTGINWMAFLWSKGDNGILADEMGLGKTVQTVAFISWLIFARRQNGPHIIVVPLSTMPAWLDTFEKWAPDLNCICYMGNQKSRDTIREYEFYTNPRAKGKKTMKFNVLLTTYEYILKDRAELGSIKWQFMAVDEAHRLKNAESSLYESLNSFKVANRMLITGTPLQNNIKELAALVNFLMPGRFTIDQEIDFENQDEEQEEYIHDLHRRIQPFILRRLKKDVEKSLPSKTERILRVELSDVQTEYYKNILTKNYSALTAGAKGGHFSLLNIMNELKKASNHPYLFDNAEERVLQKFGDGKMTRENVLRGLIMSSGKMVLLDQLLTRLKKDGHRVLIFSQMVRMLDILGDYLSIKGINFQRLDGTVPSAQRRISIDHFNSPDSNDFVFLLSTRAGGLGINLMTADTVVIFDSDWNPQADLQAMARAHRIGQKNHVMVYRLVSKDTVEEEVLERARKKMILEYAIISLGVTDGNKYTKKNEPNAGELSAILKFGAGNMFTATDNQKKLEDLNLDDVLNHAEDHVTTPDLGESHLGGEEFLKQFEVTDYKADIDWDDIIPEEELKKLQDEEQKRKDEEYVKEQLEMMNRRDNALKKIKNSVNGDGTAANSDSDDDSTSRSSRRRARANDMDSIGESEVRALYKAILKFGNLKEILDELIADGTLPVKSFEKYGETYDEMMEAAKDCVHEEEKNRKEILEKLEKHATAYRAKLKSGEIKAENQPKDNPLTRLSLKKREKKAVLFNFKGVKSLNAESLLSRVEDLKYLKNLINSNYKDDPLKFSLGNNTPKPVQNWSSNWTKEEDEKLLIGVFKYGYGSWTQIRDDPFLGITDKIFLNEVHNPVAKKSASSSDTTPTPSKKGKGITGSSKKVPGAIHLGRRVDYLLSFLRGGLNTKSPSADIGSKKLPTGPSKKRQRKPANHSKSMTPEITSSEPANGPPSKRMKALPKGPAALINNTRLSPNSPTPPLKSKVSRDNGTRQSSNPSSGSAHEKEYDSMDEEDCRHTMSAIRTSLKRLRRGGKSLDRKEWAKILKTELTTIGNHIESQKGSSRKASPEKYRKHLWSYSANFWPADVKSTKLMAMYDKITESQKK
# Sequence of Protein translocase subunit SecA (Escherichia coli (strain K12)) (P10408 whole entry): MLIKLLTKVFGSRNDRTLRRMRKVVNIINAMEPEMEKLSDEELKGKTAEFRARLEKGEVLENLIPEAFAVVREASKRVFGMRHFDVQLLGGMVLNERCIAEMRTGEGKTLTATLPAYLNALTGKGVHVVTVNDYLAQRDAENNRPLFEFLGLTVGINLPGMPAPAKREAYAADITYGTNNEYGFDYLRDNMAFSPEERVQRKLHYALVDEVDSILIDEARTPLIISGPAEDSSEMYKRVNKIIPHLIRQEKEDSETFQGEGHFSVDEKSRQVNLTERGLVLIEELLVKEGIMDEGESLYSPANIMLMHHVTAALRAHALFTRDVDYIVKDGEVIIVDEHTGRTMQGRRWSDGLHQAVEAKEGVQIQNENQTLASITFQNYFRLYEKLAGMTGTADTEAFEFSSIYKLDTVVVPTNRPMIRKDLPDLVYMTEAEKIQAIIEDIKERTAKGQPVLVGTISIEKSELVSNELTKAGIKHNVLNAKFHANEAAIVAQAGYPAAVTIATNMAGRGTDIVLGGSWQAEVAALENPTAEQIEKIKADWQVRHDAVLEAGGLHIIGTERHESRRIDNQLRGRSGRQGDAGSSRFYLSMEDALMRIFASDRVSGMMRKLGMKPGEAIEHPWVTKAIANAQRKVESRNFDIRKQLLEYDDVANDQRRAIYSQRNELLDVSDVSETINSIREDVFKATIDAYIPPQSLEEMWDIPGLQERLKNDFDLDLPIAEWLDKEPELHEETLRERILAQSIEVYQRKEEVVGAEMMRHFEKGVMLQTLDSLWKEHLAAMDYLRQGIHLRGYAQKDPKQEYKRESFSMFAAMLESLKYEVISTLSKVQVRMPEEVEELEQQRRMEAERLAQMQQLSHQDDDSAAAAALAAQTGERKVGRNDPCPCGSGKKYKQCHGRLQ
# Sequence of Sialic acid-binding Ig-like lectin 9 (Homo sapiens) (Q9Y336 whole entry): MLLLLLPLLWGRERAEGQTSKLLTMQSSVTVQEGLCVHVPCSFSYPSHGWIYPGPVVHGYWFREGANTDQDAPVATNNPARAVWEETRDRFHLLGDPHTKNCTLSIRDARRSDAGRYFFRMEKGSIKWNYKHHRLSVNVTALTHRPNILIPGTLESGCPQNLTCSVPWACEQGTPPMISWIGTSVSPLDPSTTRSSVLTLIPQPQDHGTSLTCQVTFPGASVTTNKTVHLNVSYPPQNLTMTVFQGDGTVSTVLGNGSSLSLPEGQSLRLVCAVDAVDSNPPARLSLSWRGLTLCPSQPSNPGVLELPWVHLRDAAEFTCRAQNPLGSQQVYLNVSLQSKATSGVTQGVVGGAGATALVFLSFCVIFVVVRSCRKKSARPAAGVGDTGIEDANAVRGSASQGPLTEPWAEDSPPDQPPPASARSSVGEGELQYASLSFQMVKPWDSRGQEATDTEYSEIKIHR
SMILES,Percent Effect [1] [%],Percent Effect [2] [%],Percent Effect [3] [%],Percent Effect [4] [%],Percent Effect (Trypanosoma cruzi) [%],Percent Effect [5] [%],Percent Effect [6] [%],Percent Effect (Homo sapiens) [%],Percent Effect [7] [%],Percent Effect [8] [%],Percent Effect [9] [%]
Cc1nc(CN2C(=O)C[C@H]3[C@H]2CCN3C2CCOCC2)cs1,-2.26,11,-0.758,4.06,0.595,-2,8.3,-4.37,3.12,11.1,-3.21
Cc1cc(CN2CC[C@H]3C(=O)N(c4ccccc4)CCO[C@H]3C2)no1,-3.31,21.3,1.48,-6.56,-4.92,-2.1,8.37,19.1,2.13,11.5,-1.25
O=C(c1cnoc1)N1CCC[C@]2(C[C@@H](OCc3ccccn3)CO2)C1,-1.86,21.9,-6.83,23.6,5.56,-1.6,12.8,1.81,6.25,8.64,-6.46
Cc1nc(C(C)C)sc1C(=O)NS(=O)(=O)c1ccc(C#N)cc1,-1.22,8.11,-3.43,18.3,5.99,9.52,11.9,-9.57,4.76,9.76,-5.85
c1cnc(-c2nc(CN3CCCC(Cn4cncn4)C3)cs2)nc1 (stereo unspecified),-3.67,8.11,-6.35,6.78,-4.81,-0.802,11,10.9,6.4,6.17,-4.11
Cc1cnn(CC2CN(Cc3nc4ccccc4nc3C)CCO2)c1 (stereo unspecified),-4.61,2.6,-4.31,-1.3,6.56,-4,7.52,-8.59,9.52,14.1,-22.4
Cc1nc(C2CCCN(C(=O)CCCn3cccn3)C2)no1 (stereo unspecified),-4.66,23.4,-2.84,4.64,4.49,-0.356,5.57,11,6.8,24.4,-8.73
O=C(NCCOCC(F)(F)F)c1ccc(-c2ccco2)[nH]c1=O,-1.86,8.11,3.08,3.06,-6.13,-0.802,8.29,19.7,6.4,11.1,-6.31
CCCn1ccc(C(=O)N2CCC(C)CC2)n1,-3.61,10.4,1.17,5.81,0.295,-44.1,6.49,-8.22,8.6,18.5,-1.29
CCCOCC(=O)NC1CCc2nc(C)cn2C1 (stereo unspecified),-4.43,5.26,8.68,1.69,-2.04,-9.47,17.2,0.806,7.45,13,-0.543
CCOc1ccccc1-c1noc(CN2CC(n3cccn3)C2)n1,-1.57,2.6,2.37,-3.32,8.13,-3.16,2.99,4.34,0.952,7.06,-6.41
CN(CC(=O)NC1(C#N)CCCC1)C1CCCN(c2cccnn2)C1 (stereo unspecified),-3.01,7.89,-63.6,7.82,8.12,2.16,11.6,-30.1,6.4,18.5,-6.35
Cc1cc(CNC(=O)NC(C)c2ccncc2)no1 (stereo unspecified),-0.908,7.79,2.08,2.87,-8.36,-1.38,12.7,11.9,2.15,6.17,-1.85
CCc1nnc2n1CCN(C(=O)CN(C)Cc1ccccc1)C2,-2.83,7.89,-9.27,7.43,5.88,2.16,4.32,-5.24,4.43,18.5,-4.71
Cc1noc(C)c1-c1cncc(C2CCCN2Cc2cncnc2)n1 (stereo unspecified),-2.17,2.67,6.8,-2.83,-3.54,1.63,5.55,18.2,4.25,8.97,-6.34
Cc1ccc(OCCNC(=O)C(C)n2cncn2)cc1 (stereo unspecified),-1.61,15.2,7.61,-6.9,-9.91,0.38,11.1,35.3,-1.48,3.8,-3.56
